High-throughput results: PubChem, National Center for Advancing Translational Sciences (NCATS)
Only a selection was taken, and hits are over-represented in it overall.
PI5P4Ka inh: PI5P4K alpha (human) kinase inhibition; P48426; PI5P4Kalpha enzyme, ADP-Glo luminescence, 60 min; hits give low values; max response, %; actives 1.2% (n = 330,000); active means max response of -50% or lower; inconclusive means between -30% and -50%; inactive means -30% or higher; further: value at the top dose of about 77 µM
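Controls without substrate or without enzyme flank wells where PI5P4Kalpha converts substrate using 5 microM ATP (final). Incubation lasts 60 minutes at room temperature; ADP formed is read by ADP-Glo luminescence.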
PGK inhibitor: blocks T. brucei phosphoglycerate kinase | PGK/GAPDH coupled, Kinase-Glo luminescence, 60 min | Potency, µM (highest dose often 57.5 µM), for the others: at the top dose activity change, negative = inhibition, hits mostly inhibitors | actives 0.043% (n = 380,000); further: potency means the concentration at half of the fitted maximal effect; nearly all actives have a fitted effect of over 60% in size
Target sequence (P07378 whole entry, looked up): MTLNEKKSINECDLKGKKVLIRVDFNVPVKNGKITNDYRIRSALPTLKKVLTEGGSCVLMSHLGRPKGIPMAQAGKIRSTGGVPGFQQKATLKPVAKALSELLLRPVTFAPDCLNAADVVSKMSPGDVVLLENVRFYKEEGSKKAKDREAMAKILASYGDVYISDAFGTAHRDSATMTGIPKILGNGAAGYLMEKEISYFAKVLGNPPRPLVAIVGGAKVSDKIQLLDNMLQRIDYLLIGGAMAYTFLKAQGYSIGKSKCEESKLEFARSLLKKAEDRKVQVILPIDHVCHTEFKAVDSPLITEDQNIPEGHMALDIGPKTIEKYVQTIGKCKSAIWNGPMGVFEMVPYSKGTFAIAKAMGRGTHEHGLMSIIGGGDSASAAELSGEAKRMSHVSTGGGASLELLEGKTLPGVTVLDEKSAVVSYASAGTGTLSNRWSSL
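Recombinant glycosomal PGK reaction used 1,3-bisphosphoglycerate generated in-well by GAPDH (100nM final) in 100mM TEA pH 7.6, 5mM MgCl2, 0.01% Tween-20. After 60 minutes at room temperature, ATP was read by Kinase-Glo Plus luminescence end-point.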
Tb PFK inh: blocks T. brucei phosphofructokinase; O15648; T. brucei PFK, ADP-Glo luminescence; Potency, µM (top dose mostly 57.5 µM), for inactives: at the top dose activity, negative = inhibition, hits mostly inhibitors; actives 0.17% (n = 330,000);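 further: potency means the concentration at half of the fitted maximal effect; 0% = uninhibited 1x PFK enzyme wells and -100% = no-enzyme wells; nearly all actives have a fitted effect of over 60% in size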
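Luminescent ADP detection (ADP-Glo, two-step: ATP depletion then ADP-to-ATP conversion for luciferase) reported PFK activity after 45 min room-temperature reaction of 1.25 nM enzyme with 0.5 mM F6P and 0.1 mM ATP at pH 8.0.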
PI4K2A inh: blocks human PI4K2A kinase activity. activity change, negative = inhibition, % at 76.9 µM. purified PI4K2A, ADP-Glo luminescence, 1 h; hits give low values. AID 1346378. Q9BTU6. actives 0.13% (n = 420,000); in the data active means activity change below about -50%; inconclusive means mostly about -30% to -49%;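 further: -100% = wells without enzyme as full effect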
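PI4K2A activity was measured by ADP-Glo luminescence: enzyme (4 ug/mL stock) and phosphatidylinositol (1.2 mM stock) in Tris pH 7.5/MgCl2/EGTA/Triton X-100 buffer were reacted with ATP (300 microM stock) for one hour at ambient temperature.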
Pin1 inhibitor: human Pin1 inhibition | Pin1 FP peptide displacement, HiFluor488, 10 min | Potency, µM (doses to about 115 µM), for inactives: at the highest dose activity, negative = inhibition, actives largely listed as inhibitors | actives 0.009% (n = 390,000); active means well fitted inhibition curve with a large enough effect in the polarisation, with a control signal flat, not every such curve was filed as active; inconclusive means small, poorly fitted or top-dose-only effect, or effect the other way, or a change in a side signal; inactive means no such curve, though single readings can be large or run the other way; the % refers to the polarisation; further: potency means the concentration at half of the fitted maximal effect
ADP-Glo counter: interferes with ADP-Glo detection without enzyme present | Potency, µM (titrated, usually from 76.9 µM), inactives show at the top dose activity change, negative = inhibition, actives largely listed as inhibitors | ADP-Glo detection counter-screen, luciferase luminescence, no enzyme | 1,100 tested, under 10 active | AID 743285 | shares compounds with PI5P4Ka inh
* hit, by the source's call; i = inactive; u = inconclusive; x = no result shown; [ ] = dose if it differs, or a comment. Unless noted, the call rests on the fitted dose curve; in most records, active means well fitted curve in the direction sought with a large enough effect; inconclusive means small, poorly fitted or top-dose-only effect, or another doubt; inactive means no such curve, though single readings can be large; an effect the other way counts as inactive or inconclusive. Unless noted, on the % scale 0 is the no-effect control and ±100 the full control effect.

SMILES	PI5P4Ka inh	PGK inhibitor	Tb PFK inh	PI4K2A inh	Pin1 inhibitor	ADP-Glo counter
C/C(=N\NC(=O)Cc1cccs1)c1ccco1	x	x	x	-7	x	x
O=C(CCC(=O)N1CCN(c2ccccn2)CC1)c1ccc(Cl)s1	-55*	-1%	-1%	0	20%	-3%
COc1ccc2c([N+](=O)[O-])c(Cl)[nH]c2c1	-57*	u	4%	-17	u	0%
CCNC(=O)c1ccccc1SCC(=O)Nc1ccc(F)cc1	-68*	i	3%	-1	6%	2%
CCOc1ccc(NC(=O)CN(C)C(=O)c2cc(-c3ccco3)nc3ccccc23)cc1OCC	1	-3%	x	-1	-2%	x
COc1ccc(S[C@]2(C(=O)N3CCOCC3)CC(=O)N(C(=O)c3ccccc3)[C@@H]2c2ccc(OC)cc2)cc1	x	x	x	-2	x	x
O=C(Nc1ccccc1Cl)c1ccc2nccnc2c1	-27	-5%	1%	-15	u	-5%
COc1cccc(NC(=O)CN(C)C(=O)c2cc(-c3ccco3)nc3ccccc23)c1	-60*	-17%	u	-6	15%	-9%
COC(=O)CCC(=O)OC1(C)C(=O)C2=CN(CC3CC3)C(c3ccc(OC)cc3)=CC2=C(Br)C1=O (stereo not given)	-53*	-1%	1%	-23	u	-6%
CN(CC(=O)Nc1ccc(F)cc1)C(=O)c1cc(-c2ccco2)nc2ccccc12	-66*	-19%	-24%	-18	u	4%
CCOC(=O)[C@]12CCCC=C1N(Cc1ccccc1)C(=O)[C@H](CC(=O)NCCCOC)C2	-57*	x	x	0	x	-1%
O=C(N[C@@H](Cc1ccccc1)C(=O)N1CCC2CCN(S(=O)(=O)c3ccccc3)CC21)[C@@H]1CCCN1 (stereo not given in full)	x	x	x	-3	x	x
NC(=O)c1ccsc1NC(=O)COC(=O)c1ccccc1F	-54*	0%	-1%	9	-2%	-10%
CC(=O)N1CCc2cc(S(=O)(=O)Nc3ccc(C)c(C)c3)ccc21	x	x	x	x	-5%	x
COc1cc2c(cc1NC(=O)CSc1nnc(-c3cccc(Cl)c3)n1-c1ccccc1)oc1ccccc12	x	x	x	2	x	x
Cc1cc2c(s1)c1cnn(Cc3ccc(F)c(Cl)c3)c(=O)c1n2C	x	x	x	x	0%	x
O=C(O)CCCN1C(=O)/C(=C\c2ccco2)SC1=S	-27	-9%	u	-26	x	x
O=C(Cn1cnc2scc(-c3cccc([N+](=O)[O-])c3)c2c1=O)NCc1ccco1	-94*	u	16%	-15	x	4%
N#CCC(=O)N1CC2(CC(c3cccc(NC(=O)COc4ccc(Cl)cc4)c3)=NO2)C[C@@H]1C(N)=O (stereo not given in full)	-2	-5%	-30%	0	0%	x
CC(C)n1nc(-c2cc3cc(O)ccc3[nH]2)c2c(N)ncnc21	x	x	x	3	x	x
O=C(COc1ccccc1Cl)c1ccc[nH]1	-51*	-4%	0%	-5	36%	-1%
O=C1c2ccccc2-c2nnc(-c3ccccc3)cc21	-11	u	-10%	u	-6%	x
Cc1ccc(NC(=O)c2c3c(nc4ccccc24)CCC3)cc1S(=O)(=O)N(C)C	-52*	-2%	21%	-6	u	3%
CCSc1ncnc2sc3c(c12)CCC3	x	4%	4%	1	0%	x
O=C(Nc1nc(-c2ccco2)c(-c2ccco2)s1)c1ccc(F)cc1F	-64*	5%	u	u	u	-9%
